PubChem BioAssay AID1445 (SRMLSC, 2008)
The whole screen tested about 220,000 compounds, of which about 910 (0.41%) were called active. The sample holds actives, similar compounds and a random draw of the others, so the mix is not that of the screen.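 The calls were made as follows: active = primary inhibition above the hit cutoff, then over 50% inhibition at one or more dose response concentrations (cut at about 23% in these data, passing the limit was not always enough); inconclusive = conflicting primary data, or primary hits not chosen for dose response; inactive = low primary inhibition, or under 50% at every dose.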 Potency and affinity values are given separately.

Target: Aminopeptidase N (Plasmodium falciparum (isolate 3D7)) (UniProt O96935)
Sequence (O96935 whole entry, looked up): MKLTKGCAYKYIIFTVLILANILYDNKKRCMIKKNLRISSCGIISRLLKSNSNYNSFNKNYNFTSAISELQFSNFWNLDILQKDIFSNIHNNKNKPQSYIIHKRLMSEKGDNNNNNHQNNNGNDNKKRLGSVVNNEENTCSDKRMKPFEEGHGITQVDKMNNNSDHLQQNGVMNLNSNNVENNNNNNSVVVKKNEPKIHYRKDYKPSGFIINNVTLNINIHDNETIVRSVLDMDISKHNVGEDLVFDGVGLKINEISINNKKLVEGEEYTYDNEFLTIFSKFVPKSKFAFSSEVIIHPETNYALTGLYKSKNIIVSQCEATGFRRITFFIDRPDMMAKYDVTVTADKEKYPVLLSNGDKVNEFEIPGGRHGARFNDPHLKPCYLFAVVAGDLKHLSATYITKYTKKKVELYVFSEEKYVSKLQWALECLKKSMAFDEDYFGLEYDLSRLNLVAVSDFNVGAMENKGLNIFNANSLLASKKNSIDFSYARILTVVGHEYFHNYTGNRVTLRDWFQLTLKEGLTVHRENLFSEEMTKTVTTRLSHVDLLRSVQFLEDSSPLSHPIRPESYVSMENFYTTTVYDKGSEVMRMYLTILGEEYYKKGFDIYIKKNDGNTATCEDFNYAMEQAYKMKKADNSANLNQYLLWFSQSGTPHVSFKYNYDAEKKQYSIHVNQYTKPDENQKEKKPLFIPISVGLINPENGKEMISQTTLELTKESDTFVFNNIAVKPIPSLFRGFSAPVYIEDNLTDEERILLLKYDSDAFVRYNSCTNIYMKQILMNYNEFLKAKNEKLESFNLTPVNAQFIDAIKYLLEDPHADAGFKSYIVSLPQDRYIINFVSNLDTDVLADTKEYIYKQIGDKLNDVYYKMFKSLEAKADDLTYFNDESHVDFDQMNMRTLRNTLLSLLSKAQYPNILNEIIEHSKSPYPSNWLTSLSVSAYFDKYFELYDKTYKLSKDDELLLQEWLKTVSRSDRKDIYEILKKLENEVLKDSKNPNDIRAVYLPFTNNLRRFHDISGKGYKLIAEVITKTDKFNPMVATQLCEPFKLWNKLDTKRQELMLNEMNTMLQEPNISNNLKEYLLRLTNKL
Assay: malaria alanyl aminopeptidase activity blockers – biochemical, fluorogenic H-Leu-NHMec substrate, 1536-well (AID 1445);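 also: plate controls were DMSO full reaction for no effect and no enzyme background for full effect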
Details: recombinant M1AAP, H-Leu-NHMec fluorogenic kinetic assay; at 30 µM, stronger effect = higher value unless noted

SMILES	inhibition
O=C(O)CCCC(=O)NNc1ncnc2ccccc12	13.7% (inactive)
Cc1ccc(C(=O)Nc2nc(=O)n(C(=O)C3CC3)s2)cc1	4.6% (inactive)
COc1cccc(OC)c1C(=O)N1CCN(c2c(Cc3ccccc3)c(C)nc3ncnn23)CC1	7.55% (inactive)
COC(=O)N/N=C/c1cc(OC)c(O)c([N+](=O)[O-])c1	14.3% (inactive)
O=C1CN2C(=Nc3ccc(Br)cc3C2c2ccccc2)CCN1 (stereo not given)	3.13% (inactive)
CCOc1ccc(C(=O)NC(=S)Nc2cccnc2)cc1[N+](=O)[O-]	6.68% (inactive)
Cc1ccc2c(c1)c1nnc(SCC(=O)N3CCN(c4ccc(F)cc4)CC3)nc1n2CC(=O)O	2.3% (inactive)
COc1ccc(OC)c(C2=NOC(C(=O)NCc3ccccn3)C2)c1 (stereo not given)	-2.41% (inactive)
COC(=O)c1c(NC(NC(=O)c2ccccc2)(C(F)(F)F)C(F)(F)F)sc2c1CCN(C)C2	2.95% (inactive)
O=C(O)c1cccc(CN2C(=O)S/C(=C/c3cccc([N+](=O)[O-])c3)C2=O)c1	3.75% (inactive)
CC1CCN(CCc2nc3cc(NS(=O)(=O)c4ccc(F)cc4)ccc3n2C)CC1	-3.38% (inactive)
COc1cccc(NS(=O)(=O)c2ccc(OC)c(OC)c2)c1	8.68% (inactive)
NNC(=O)c1cc2c(s1)-c1cc(Cl)ccc1SC2	3.34% (inactive)
Cc1[nH]n(-c2ccccc2)c(=O)c1N=Nc1ccccc1	4.86% (inactive)
O=C1NN(c2ccccc2)C(=O)/C1=C/c1ccc(-c2ccc(Cl)c(C(=O)O)c2)o1	32.2% (inactive)
Cc1cccc(NC(=O)CN2C(=O)S/C(=C\c3ccc(O)c([N+](=O)[O-])c3)C2=O)c1	22.4% (inactive)
COc1ccc2[nH]cc(CCN=C3SCC(=O)N3C)c2c1	-3.56% (inactive)
Cc1cc(C(=O)OCC(=O)NCc2ccc(Cl)cc2)c(C)o1	-6.7% (inactive)
COCc1c(Br)c(C)nc(OCC(=O)N/N=C/c2cc(C)n(-c3ccc([N+](=O)[O-])cc3)c2C)c1C#N	12% (inactive)
CCCCC(=O)NC(NC(=O)CCCC)c1ccc(OCC(C)C)c(OC)c1	4.4% (inactive)
Cc1nn(-c2ccccc2)c(C)c1NC(=O)Cc1cccs1	4.27% (inactive)
Cc1nc(SCC(=O)Nc2ccccc2)c2oc3ccccc3c2n1	-7.15% (inactive)
CSc1nnc(C)c(=O)n1COC(=O)COc1ccccc1	0.02% (inactive)
COc1ccc(NC(=O)C2CCCN2C(=O)Nc2cccc(F)c2)cc1 (stereo not given)	6.92% (inactive)

SMILES	inhibition
O=C(CSc1nnnn1-c1cccc2ccccc12)NC(C(=O)O)(c1ccccc1)c1ccccc1	23.1% (inactive)
O=c1cc(C23CC4CC(CC(C4)C2)C3)[nH][nH]1	-6.62% (inactive)
CCCn1nc2cc(C(=O)NC3CCc4ccccc43)ccc2c1OCC (stereo not given)	4.98% (inactive)
CCCOC(=O)c1ccc(Oc2c(-c3ccc(OCC)cc3O)n[nH]c2C)cc1	-5.24% (inactive)
C/C=C/c1ccc(OCCCCOc2ccc(OC)cc2)c(OC)c1	-1.18% (inactive)
COc1ccc(NS(=O)(=O)c2cccs2)c(OC)c1	5.44% (inactive)
CCCCCCOc1ccc(C(CC(=O)O)C(N)=O)cc1 (stereo not given)	-7.78% (inactive)
CC(C(=O)Nc1ccc(S(=O)(=O)N2CCCC2)cc1)N1CCN(C(=O)c2ccco2)CC1 (stereo not given)	35.6% (active)
CCOc1cc(C2C(C(=O)OC(C)C)=C(C)NC3=C2C(=O)CCC3)cc([N+](=O)[O-])c1O (stereo not given)	21.4% (inactive)
CCC(=O)Oc1ccc2c(C)cc(=O)oc2c1C(=O)CC	1.59% (inactive)
CN(C)C(=O)CN1C(=O)C2CCCCN2C(=O)c2ccccc21 (stereo not given)	8.25% (inactive)
CC(/C=C1\SC(=S)N(NC(=O)c2cccc(O)c2)C1=O)=C\c1ccccc1	-3.91% (inactive)
C=CCn1c(=O)c2c(nc3n2CC(C)CN3c2cccc(OC)c2)n(C)c1=O (stereo not given)	26.4% (active)
COC(=O)CN1C(=O)C2(C(C#N)=C(N)Oc3c2c(C)nn3-c2ccccc2)c2ccccc21 (stereo not given)	4.95% (inactive)
COc1cc(C(=S)N2CCCC2)ccc1OS(=O)(=O)c1ccc(NC(C)=O)cc1	-0.31% (inactive)
CC(C)NC(=S)N(C)C1(c2ccccc2Cl)CCCCC1=O (stereo not given)	2.06% (inactive)
COc1cc(C(=O)Nc2ccc(S(=O)(=O)Nc3ncccn3)cc2)c([N+](=O)[O-])cc1OC	1.81% (inactive)
CCCCc1[nH]c(=O)c(C#N)c2c1CSC(C)(C)C2	23.7% (active)
O=C(N1CCOCC1)C1(c2ccc(Cl)cc2)CCCC1	-5.21% (inactive)
CC(=O)c1cc(-c2ccccc2)n(CC(=O)NC(C)(C)C)c1C	5.46% (inactive)
O=c1c2ccccc2nc(SCc2cn3ccsc3n2)n1-c1ccccc1	14.2% (inactive)
Fc1ccc(NC(=S)NC23CN4CN(CN(C4)C2)C3)cc1	6.25% (inactive)
CCOC(=O)CNNC(=O)Nc1ccc(Cl)c(Cl)c1	-5.41% (inactive)
O=C(N=Nc1c(O)[nH]c2ccccc12)c1cccc(S(=O)(=O)Nc2ccccc2Cl)c1	13.3% (inactive)

SMILES	inhibition
O=C1c2oc3ccc(F)cc3c(=O)c2C(c2cccc(O)c2)N1CCCN1CCOCC1 (stereo not given)	-3% (inactive)
COc1cccc2c1OC1(C)CC2NC(=O)N1Cc1ccccc1 (stereo not given)	1.39% (inactive)
COc1ccc(NC(=O)CSc2c(C)n[nH]c2C)cc1	0.25% (inactive)
CC1(C)CC(=O)C2=C(C1)Nc1ccccc1NC2c1ccccn1 (stereo not given)	8.61% (inactive)
CCn1c(C)cc(/C=C2\SC(=O)N(CC(=O)Nc3ccc(C)c(C)c3)C2=O)c1C	2.14% (inactive)
CC1(C)Cc2c(sc3c2c(N)nc(=S)n3Cc2ccc(Br)cc2)CO1	5.16% (inactive)
COc1cc(CCC(=O)OCC(=O)Nc2ccccc2C(C)C)cc(OC)c1OC	-3.32% (inactive)
CC(C)n1cc(/C=C2/SC(=O)N(CC(=O)N3CCCC3)C2=O)c2ccccc21	7.08% (inactive)
CC(C)c1ccc(-c2nnc(N)s2)cc1	-1.69% (inactive)
COc1ccc(/C=C\C(=O)NCC(=O)N/N=C/c2ccc(O)cc2O)cc1	33.7% (inactive)
O=C(CCC(=O)N(CC(=O)NC1CCCC1)Cc1ccc2c(c1)OCO2)Nc1ccccn1	26.2% (active)
CCOC(=O)C1(CCOc2ccccc2)CCN(Cc2cccc3nonc23)CC1	11.9% (inactive)
NC(=O)c1ccc(-n2nnnc2SCC(=O)Nc2ccc(N3CCOCC3)c(Cl)c2)cc1	-2.55% (inactive)
OCCN1CCN(CCOc2ccccc2-c2ccccc2)CC1	-1.14% (inactive)
COc1ccc(N2CCN(CC(=O)Nc3nnc(-c4ccccc4)s3)CC2)cc1	23.4% (active)
Cc1ccc(CN2CCN(C(=O)C3CCC3)CC2)cc1	27.7% (active)
O=C(CCCCn1c(=O)[nH]c2ccsc2c1=O)NCC1CCCO1 (stereo not given)	-2.47% (inactive)
Cc1nn(-c2ccccc2)c(Cl)c1C(=O)N(C)c1nc(-c2ccc(F)cc2)cs1	-3.58% (inactive)
COC(=O)c1ccc(C)c(NS(=O)(=O)c2ccc3c(c2)OCCO3)c1	9.88% (inactive)
NC(=O)N/N=C/c1ccc(-c2ccc([N+](=O)[O-])cc2)o1	2.91% (inactive)
CCOc1cc(/C=C2\SC(=O)N(c3ccc(O)cc3)C2=O)ccc1O	15.2% (inactive)
Cc1cc2cc(CCNC(=O)c3ccc(S(=O)(=O)N4CCOCC4)cc3)c(=O)[nH]c2cc1C	0.05% (inactive)
NC1=C(c2ccc(F)cc2)C(=O)CS1	-0.25% (inactive)
CC1CCCN(C(=O)CSc2nnc(-c3ccc(S(=O)(=O)N4CCOCC4)cc3)n2C)C1 (stereo not given)	0.7% (inactive)

SMILES	inhibition
O=C(NCCc1c[nH]c2ccccc12)C(=O)NCC1OCCCN1S(=O)(=O)c1ccc(F)cc1 (stereo not given)	4.14% (inactive)
Cc1ccc(NC(=O)C(=O)NN)cc1	3.55% (inactive)
COc1cccc(N2CCN(CC(=O)Nc3nnc(-c4ccccc4)s3)CC2)c1	-5.75% (inactive)
COc1ccc(Oc2c(C)oc3c(CN(C)C)c(O)ccc3c2=O)cc1	2.59% (inactive)
Cc1ccc2[nH]c(=O)c(CN3CCCCC3)c(-c3ccccc3)c2c1	-7.69% (inactive)
CCOC(=O)c1cccc(Nc2ncnc3ccccc23)c1	6.34% (inactive)
CCOC(=O)c1ccc(NC(=O)COc2ccc(S(=O)(=O)N3CCCC3)cc2)cc1	10.4% (inactive)
Cc1ccc(S(=O)(=O)c2c(C)nn(C(C)(C)C)c2OC(=O)c2ccc(Br)o2)cc1	19.6% (inactive)
Cc1ccc(Cn2c(SCCN3CCOCC3)nc3c2c(=O)n(C)c(=O)n3C)cc1	23.8% (active)
FC(F)(F)c1cc(-c2cccs2)nc2ncnn12	14.3% (inactive)
Cc1cc(=O)oc2c(N)c(O)ccc12	8.69% (inactive)
Cn1c(=O)n(-c2cccc(Cl)c2)c(=O)n1C	4.63% (inactive)
Oc1ccc(C2C(c3ccccc3)=NN=C(c3ccc(Cl)cc3)N2O)c(O)c1 (stereo not given)	12.1% (inactive)
Cc1cc(NC(=O)Nc2cccs2)no1	6.28% (inactive)
COc1ccc(-c2csc(/C(C#N)=C\c3ccc(O)c([N+](=O)[O-])c3)n2)cc1OC	3.12% (inactive)
Cc1cc(C)n(-c2ccc(F)cc2)c(=O)c1C#N	3.92% (inactive)
COCCCNC(=O)c1cccc(OC)c1OC	3.12% (inactive)
COC(=O)c1c(-c2ccc3ccccc3c2)csc1NC(=O)Cc1ccc(OC)c(OC)c1	-5.43% (inactive)
COc1ccc(-c2cc(C(=O)NCc3ccccc3)no2)cc1OC	-1.3% (inactive)
Cc1cc2c(C)c(C)c(=O)[nH]c2cc1N	25.2% (active)
COc1cc(/C=C/C(=O)O)cc(S(=O)(=O)Nc2cccc(SC)c2)c1OC	9.82% (inactive)
NC(=S)N=Nc1c(O)[nH]c2ccccc12	23.1% (inactive)
CCN(CC)S(=O)(=O)c1cccc(-c2n[nH]c(=S)n2/N=C/c2ccc(OC)cc2)c1	13.1% (inactive)
